# Reference: PubChem BioAssay (Tox21)
# Activity calls are given as the source filed them. Entries that show only a call come without a potency. The call rests on the fitted dose curve.
# Biological target: Estrogen receptor (Homo sapiens) (UniProt P03372)
# Test: qHTS assay to identify small molecule agonists of the estrogen receptor alpha (ER-alpha) signaling pathway in the presence of an antagonist (AID 1259383); further: top concentration of the series differs between compounds; nearly all actives have a fitted effect of over 15% in size
# Details: VM7Luc4E2 cells, ERE-luciferase, +ICI-182,780, 22 h; series mostly up to 92.4 µM
# In short: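 VM7Luc4E2 cells express endogenous full-length ER-alpha with an ERE-luciferase reporter and were hormone-deprived for 5 days. Compounds at 15 concentrations were added with 10.0nM ICI-182,780 for 22hr at 37C. Luminescence was read with ONE-Glo.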
# Chain of Estrogen receptor (Homo sapiens) (P03372 whole entry, looked up): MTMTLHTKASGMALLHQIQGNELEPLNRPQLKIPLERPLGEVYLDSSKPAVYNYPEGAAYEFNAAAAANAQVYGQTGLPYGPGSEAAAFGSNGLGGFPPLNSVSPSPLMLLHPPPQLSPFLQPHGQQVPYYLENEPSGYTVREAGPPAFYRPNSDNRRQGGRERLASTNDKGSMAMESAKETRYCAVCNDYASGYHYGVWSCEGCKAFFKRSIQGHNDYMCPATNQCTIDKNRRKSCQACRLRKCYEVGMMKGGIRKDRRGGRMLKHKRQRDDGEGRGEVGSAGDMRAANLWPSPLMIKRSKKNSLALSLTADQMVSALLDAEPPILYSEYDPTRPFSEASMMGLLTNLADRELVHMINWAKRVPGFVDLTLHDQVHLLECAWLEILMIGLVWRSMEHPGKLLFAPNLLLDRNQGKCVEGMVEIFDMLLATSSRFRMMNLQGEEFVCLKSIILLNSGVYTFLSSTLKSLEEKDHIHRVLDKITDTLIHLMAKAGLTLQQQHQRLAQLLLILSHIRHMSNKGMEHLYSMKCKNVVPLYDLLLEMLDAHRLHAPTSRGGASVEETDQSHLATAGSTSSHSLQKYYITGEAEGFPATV
row,SMILES,Potency
1,CC1(C)C(O)C(C)(C)C1O (centres undefined),inactive
2,O=S(O)CO,inactive
3,Cc1ccc(=O)n(-c2ccccc2)c1,inactive
4,CC(C)(C)NCCNC(C)(C)C,inactive
5,Nc1c2c(nc3ccccc13)CCCC2O (centres undefined),inactive
6,CN1N=C(C(N)=O)CCC1=O,inactive
7,CC(C)NC(=O)NC(C)C,inactive
8,O=C(O)c1ccccc1OP(=O)(O)O,inactive
9,Cc1cc(O)cc2c1O[C@](C)(CCC[C@H](C)CCC[C@H](C)CCCC(C)C)CC2,inactive
10,O=C1OC(=O)C2CCCCC12 (centres undefined),inactive
11,CCCCC/C=C\CCC=O,inactive
12,OCCOc1ccc(OCCO)cc1,inactive
13,OC(CCN1CCCCC1)(c1ccccc1)C1CC2C=CC1C2 (centres undefined),inactive
14,Cn1cc(S(C)=O)c(=O)c2ccc(F)cc21 (centres undefined),inactive
15,C=C(C)C(=O)OCCCCCCCC(C)C,inactive
16,C=C[Si](OC(=C)C)(OC(=C)C)OC(=C)C,inactive
17,CCO[Si](CCC1CCC2OC2C1)(OCC)OCC (centres undefined),inactive
18,Cc1cccc(C)c1NC(=O)C(C)N (centres undefined),inactive
19,Cc1nc2c([nH]1)c(=O)n(C)c(=O)n2Cc1ccco1,inactive
